# The supplement of paper PMC6555819
# Test system: RARb:RXRa (NR concentration 270 nM, RXRa partner concentration 90 nM)
# Experiment: PBM binding z-score (relative to random genomic background probes); higher = stronger binding; sequences stand for … in GC…GCGATTGACAGCGTAGAATGAAGG
# In short: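 For binding z-scores, the reference was random background probes on custom Agilent 4×180K protein-binding microarrays. These arrays were incubated 1 h with ligand-free nuclear receptor dimers in PBS pH 7.4, 2% milk, 0.02% Triton X-100, 1 mM DTT, 0.2 mg/mL BSA and 0.4 mg/ml salmon testes DNA. Fluorescence was scanned after antibody detection of each partner (one per run) and regression-normalized.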
row,Sequence,PBM binding z-score
1,TATACAGGGTCAAAGGGCAGAGTACGAATGTCGA,4.84
2,CAAACTAGGTCACCGGAAGGTCAAAGTTCGCATG,5.44
3,TAGCCTAGGTTATGCGGGCCAGTATAGTGTCGGC,0.558
4,CCTACTGGGCCAAAAAGGCCATTGATGCCGATAA,0.816
5,CGAACTAGGTCAAAGGCCAGTGAAAGGCGACGTA,3.87
6,ATCTCTAGGTTAAAGTTCAGTGAATCCCGAGGAT,3.28
7,CCGACTGGGGCAAAGGTTACGATACTCAGTACGA,2.57
8,ACTCGGAGGACAGAGGTCAGAGCTACGCCAGTGA,3.57
9,CAAACTAGGTCACAGAGGTCAAAGTTCGTGCGTA,5.29
10,CCAGACAGGTGAAAGGTCACTCAGTCTGGTACGC,4.91
11,CAATCTAGGTCACAGAGGTCAAAGTCCGTGCGTA,5.46
12,ACTAGCAGGTCAAGGGTCACTCAAGATTAGTCCG,4.86
13,CATACACGGTCAGCTAGGCCAGAGTAGGGACGGC,2.49
14,GCTTCCGGGTCAAAGGTTATAGCATGAATAGAAT,4.45
15,TCAGATAGGTAAAGGTGAAAGTCGAACGATATGA,2.16
16,ATATGTAGGTCAGGGTCATTCAGAAAGTAGGGAA,4.49
17,CTAACTAGGTCACCGGAAGGTCAAAGTCCGCATG,5.55

row,Sequence,PBM binding z-score
1,CGTCCAAGGTCAGCAGGTGAGTGAAAGCGACGTG,4.87
2,TCATATAGGTAATAAAGGTGAAAGTCGGCATCTA,1.6
3,CGTCCAAGGTCAGCAGGTCAGAGAAAGCGACGTG,5.39
4,CGTCCAAGGTCAAAGGTCACTGAAGAGATGACGG,5.96
5,TCTAGTTGGTCACGGAGGTCACACGCGACGGGTA,3.87
6,TCATATAGGTTAAAGGTGAAAGTCGGTGTGGTAA,2.9
7,CAAACTAGGTCACGAGGTCAAAGTCCGCTTCCCG,5.48
8,CGTCCAAGGTCAATGCTAGCTCAGTGAAAGCATT,5.02
9,CCTAGTGGGCCAAAGGTCATTGATTCCAATGCTC,4.62
10,CCTGCTAGGTCAAGGGTCAGCTAAAGCAGCTCGC,4.96
11,ACTCGGAGGGCAAAGGTCAGAGCTACGCCAGTGA,4.93
12,GATACAGGGTCAGCTAGAGGTCAGAGTATGGAAA,5.32
13,AGAATGGGGTTAAGATCAGGGAAACAGAATACAT,2.47
14,TCATATAGGTAATCAGGTGAAAGTCCGTAAGTTA,0.56
15,CGTCCAAGCTCAGCAGGTCAGTGAAAGCGACGTG,1.45
16,CGAACTAGGTCAAAGGACACTGAAAGGCGACGTA,3.86
